Screening results from PubChem BioAssay.
YB-1 expr inh – YB-1 expression inhibition. U2OS, qRT-PCR YB-1 vs CDIP delta delta Cp, 16 h; active compounds read high; zero = DMSO, each unit about twofold. delta delta Cp (YB-1 minus CDIP) (no concentration beside the values). 30,000 tested, 0.37% active. AID 434959;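 active = delta delta Cp rounded down to an integer at or above 3, about 3 SD of DMSO wells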;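 also: higher means less YB-1 transcript or more CDIP transcript relative to DMSO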
ROS inducer – raises reactive oxygen species in U2OS cancer cells; U2OS ROS induction, H2DCF-DA fluorescence; ROS induction (% of piperlongumine), % at 10 µM; 46,000 tested, 2% active; AID 624156; in the data active = ROS induction above about 79%, passing the limit was not always enough;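 also: 0% = DMSO vehicle median and 100% = reference compound median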
Starred values were filed as active, the others as inactive; ? = inconclusive; nt = not tested or not shown. Shown are actives, neighbours in structure and some others; about 2.1% of the full set was active somewhere.

SMILES | YB-1 expr inh | ROS inducer
Cc1ccc(S(=O)(=O)N(C)C[C@@H]2Oc3ccc(NC(=O)Nc4ccc(C(F)(F)F)cc4)cc3CC(=O)N([C@@H](C)CO)C[C@@H]2C)cc1 | 0.041 | 98*
C=CCNC(=O)[C@@H]1[C@H]2C(=O)O[C@H](c3ccccc3)[C@H](c3ccccc3)N2[C@H](c2ccc(OCCO)cc2)[C@@]12C(=O)Nc1ccc(C#CCC(C(=O)OC)C(=O)OC)cc12 | 0.055 | ?
CC1(C)C=Cc2c(c3occc3c3oc(-c4ccccc4)cc(=O)c23)O1 | 0.19 | 223*
CC(Oc1ccccc1)C(=O)NC1CCSC1=O (stereo unspecified) | nt | -9
CSC(=O)OCC1=C[C@H](O)[C@@H]2C(C(=O)O)=CO[C@@H](OC3OC(CO)C(O)C(O)C3O)[C@H]12 (stereo partly specified) | 4.1* | -9
O=S(=O)(N[C@@H]1CCCN(Cc2cccc(OCCO)c2)C1)c1ccc(Cl)c(Cl)c1 | 0.031 | 25
CCOC(=O)c1cnn(-c2ccccc2)c1NC(=O)Nc1cccc(Cl)c1 | nt | -8
Cc1cccc(C(=O)NCCCn2ccnc2)c1 | nt | -6
CC1CCc2c(sc3ncnc(NCCCOC(C)C)c23)C1 (stereo unspecified) | nt | 62
COCCOC(=O)N1C(=O)[C@@]2(c3ccccc31)[C@H](C(=O)N1CCN(c3ncccn3)CC1)[C@H]1C(=O)O[C@H](c3ccccc3)[C@H](c3ccccc3)N1[C@@H]2c1ccc(OCCO)cc1 | 0.12 | 105*
Cc1ccc(-c2cc(C(F)F)n3ncc(C(=O)NCc4cn(C)nc4C)c3n2)cc1 | nt | 135*
CC(C)(C)c1ccc(-c2nc(=O)[nH]n2-c2ccccc2)cc1 | nt | -4
COc1ccc([Si](C)(C)[C@H]2[C@H](CCn3cc([C@H](O)c4ccccc4)nn3)O[C@@]3(C(=O)N(Cc4cccc(N5CCC5=O)c4)c4ccccc43)[C@@H]2C)cc1 | 0.037 | 61
Cc1nc2cc(-c3ccccc3)nn2c(C)c1CC(=O)NC1CCCC1 | nt | 17
C[C@@H]1CN([C@H](C)CO)C(=O)Cc2cc(NS(=O)(=O)c3cn(C)cn3)ccc2O[C@H]1CN(C)Cc1ccc(-c2ccccc2)cc1 | 0.01 | 33
C[C@@H]1CCCCO[C@H](CN(C)Cc2ccc3c(c2)OCO3)[C@@H](C)CN([C@H](C)CO)C(=O)c2cc(NS(=O)(=O)c3ccc(Cl)cc3)ccc2O1 | -0.15 | 32
Cc1ccc(S(=O)(=O)N(C)C[C@@H]2Oc3ccc(NC(=O)Nc4ccccc4)cc3CC(=O)N([C@H](C)CO)C[C@@H]2C)cc1 | -0.059 | 5
Cc1nc(C)c(S(=O)(=O)NCc2ccc(N3CCN(C)CC3)cc2)s1 | nt | -4
CC1=NN(c2ccccc2)C(=O)C1C=NC1CCS(=O)(=O)C1 (stereo unspecified) | nt | -16
C[C@H]1CN([C@@H](C)CO)C(=O)Cc2cc(NC(=O)Cc3cn(C)c4ccccc34)ccc2O[C@@H]1CN(C)S(=O)(=O)c1ccc(F)cc1 | 0.13 | 89*
C/C(=C/CCC(CO)C1CCC2(C)C3CCC4C(C)(C)C(OC5OC(CO)C(O)C(O)C5O)CC(O)C45CC35CCC12C)COC1OC(CO)C(O)C(O)C1O (stereo unspecified) | 0.17 | -17
CC(C)c1ccc(NCC(O)COc2ccc(Cl)c(Cl)c2)cc1 (stereo unspecified) | -0.48 | 4
CCc1cc2c3c(c(=O)oc2cc1OCC(=O)OC(C)(C)C)CCCC3 | nt | -1
CSc1scc(NC(=O)c2ccc(Cl)cc2)c1S(=O)(=O)C(C)C | nt | 8
CCOC(=O)c1cnc2cccc[n+]2c1Cl | nt | -4
SMILES | YB-1 expr inh | ROS inducer
Cc1ccc(S(=O)(=O)Nc2ccc3c(c2)C(=O)N([C@@H](C)CO)C[C@@H](C)[C@@H](CN(C)Cc2ccc(Oc4ccccc4)cc2)O3)cc1 | 0.053 | 10
C=C1C(=O)O[C@H]2[C@H]1[C@@H](OC(=O)/C(C)=C\C)C(OC(C)=O)/C(C(=O)OC)=C\CC[C@@]1(C)O[C@H]21 (stereo partly specified) | 2.2 | 98*
C[C@H](CO)N1C[C@H](C)[C@@H](CN(C)Cc2ccc(Cl)c(Cl)c2)Oc2ccc(NC(=O)Cc3cn(C)c4ccccc34)cc2C1=O | 0.098 | 152*
CCN(CC)C(=O)c1c(NC(=O)c2cccs2)sc2c1CCCC2 | -0.029 | 5
COc1ccc(NC(=O)Nc2cccc3c2O[C@H](CN(C)Cc2ccc(Oc4ccccc4)cc2)[C@H](C)CN([C@@H](C)CO)C3=O)cc1 | 0.13 | 89*
COCCOC(=O)N1C(=O)[C@@]2(c3cc(C#CCC(C(=O)OC)C(=O)OC)ccc31)[C@H](c1ccc(O)cc1)N1[C@H](c3ccccc3)[C@H](c3ccccc3)OC(=O)[C@H]1[C@@H]2C(=O)N1CCc2cc(OC)c(OC)cc2C1 | -0.11 | 41
Cc1noc(C)c1S(=O)(=O)Nc1cccc2c1O[C@@H](CN(C)S(=O)(=O)c1ccc(Cl)cc1)[C@@H](C)CN([C@@H](C)CO)C2=O | -0.075 | 6
C[C@H](CO)N1C[C@H](C)[C@H](CN(C)Cc2ccc(C(F)(F)F)cc2)Oc2c(NC(=O)c3ccc(-c4nccs4)cc3)cccc2C1=O | 0.0057 | 24
CC(=O)Oc1ccc(-c2coc3cc(OC(C)=O)cc(OC(C)=O)c3c2=O)cc1 | 0.38 | 26
C=C(C)C(=O)O[C@H]1CC(=C)C2C[C@H](O)[C@](O)(CO)C2[C@H]2OC(=O)C(=C)[C@H]12 (stereo partly specified) | 0.43 | 186*
COc1ccc(S(=O)(=O)Nc2ccc3c(c2)C(=O)N([C@@H](C)CO)C[C@H](C)[C@@H](CN(C)Cc2ccc(-c4ccccc4)cc2)O3)cc1 | 0.084 | 128*
COc1ccc(C#Cc2ccc3c(c2)[C@]2(C(=O)N3)[C@H](c3ccc(OCCO)cc3)N3[C@H](c4ccccc4)[C@H](c4ccccc4)OC(=O)[C@H]3[C@@H]2C(=O)N2CCN(c3ncccn3)CC2)cc1 | 0.12 | 19
COc1ccc(C(O)(CCc2ccccc2)C(CN2CCCCC2)c2ccccc2)cc1 (stereo unspecified) | nt | 18
C[C@@H]1CN([C@@H](C)CO)C(=O)c2cc(N(C)C)ccc2O[C@@H]1CN(C)Cc1ccc(-c2ccccc2)cc1 | 0.37 | -2
Cc1ccc(S(=O)(=O)Nc2ccc3c(c2)C(=O)N([C@H](C)CO)C[C@H](C)[C@@H](CN(C)S(=O)(=O)c2c(C)noc2C)OCCCC[C@@H](C)O3)cc1 | -0.24 | 12
C[C@H]1CN([C@@H](C)CO)C(=O)c2cccc(NC(=O)CCCCCC(=O)Nc3ccccc3N)c2O[C@@H]1CN(C)CC1CC1 | 0.17 | 124*
C[C@@H]1CN([C@H](C)CO)C(=O)Cc2cc(NC(=O)Cc3cn(C)c4ccccc34)ccc2O[C@H]1CN(C)S(=O)(=O)c1ccc(F)cc1 | 0.084 | 23
C[C@@H]1CCCCO[C@@H](CN(C)C(=O)CCCN(C)C)[C@@H](C)CN([C@H](C)CO)C(=O)c2cc(NS(C)(=O)=O)ccc2O1 | 9.7* | -8
COc1ccc(-c2oc3ncn(CCO)c(=N)c3c2-c2ccc(OC)cc2)cc1 | nt | 0
Cc1cc2nc(SCC(=O)NN)[nH]c2cc1C | 0.054 | -26
COc1ccccc1NC(=O)CSc1nncn2c1cc1oc(C)cc12 | nt | 107*
C=C1C(=O)O[C@H]2[C@H]1C[C@H](OC(=O)/C(C)=C\C)/C(C)=C\CC[C@@]1(C)O[C@@H]21 | -0.29 | 139*
C[C@@H]1CN([C@@H](C)CO)C(=O)Cc2cc(NC(=O)Cc3cn(C)c4ccccc34)ccc2O[C@@H]1CN(C)Cc1ccc(Oc2ccccc2)cc1 | -0.059 | 122*
C[C@@H]1CCCCO[C@@H](CN(C)S(=O)(=O)c2ccc(F)cc2)[C@@H](C)CN([C@H](C)CO)C(=O)c2cc(NS(=O)(=O)c3ccc(F)cc3)ccc2O1 | 0.3 | 69
